About 79,000 compounds went through this panel and 15% of them were active in at least one assay; those are over-represented in the sample as a whole. A number with no mark means an inactive call. Calls of active or inactive are those of the source. No stated cut-off is given here; in the data, active means growth inhibition above about 70%; inactive means the rest.

A short description of test [1]: NCI Yeast Anticancer Drug Screen. Data for the rad50 strain (AID 155).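 Further: 0% = growth of vehicle-only cultures of the same strain.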 Conditions: S. cerevisiae rad50 strain growth inhibition, stronger effect = higher value; at 50.0 µM unless noted. The procedure, abridged:
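Growth of the mutant yeast was measured after compound exposure and referenced to vehicle-treated cultures.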

The nature of test [2]: NCI Yeast Anticancer Drug Screen. Data for the mec2-1 strain (AID 157). Conditions: S. cerevisiae mec2-1 strain, stronger effect = higher value; at 50.0 µM unless noted. The gist of the method: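 Yeast mec2-1 mutant treated with compound. Readout: growth inhibition vs vehicle controls.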
The nature of test [3]: NCI Yeast Anticancer Drug Screen. Data for the sgs1 mgt1 strain (AID 161).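 Further: 0% = growth of cultures given vehicle only.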 The following applies: S. cerevisiae sgs1 mgt1 strain, stronger effect = higher value; at 50.0 µM unless noted. The gist of the method:
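Read-out: growth inhibition vs vehicle controls. Cells: mutant yeast strain deficient in DNA damage repair.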

Test [4] in a line: NCI Yeast Anticancer Drug Screen. Data for the cln2 rad14 strain (AID 165).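 Further: 0% = growth equal to vehicle treated cultures.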 The following applies: S. cerevisiae cln2 rad14 strain, stronger effect = higher value; at 50.0 µM unless noted. The gist of the method:
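cln2 rad14 yeast strain; compound exposure; growth inhibition read vs vehicle controls.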

Test [5] can be described thus: NCI Yeast Anticancer Drug Screen. Data for the bub3 strain (AID 167). Conditions: S. cerevisiae bub3 mutant strain, stronger effect = higher value; at 50.0 µM unless noted. The gist of the method:
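Whole-cell yeast assay. The mutant strain was incubated with compounds, and growth inhibition was determined by comparison with vehicle-treated cells.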

Test [6] can be described thus: NCI Yeast Anticancer Drug Screen. Data for the mlh1 rad18 strain (AID 175). Conditions: S. cerevisiae mlh1 rad18 strain growth inhibition, stronger effect = higher value; at 50.0 µM unless noted. The procedure, abridged:
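Yeast w/ defined DNA-repair lesions; compound exposure; growth vs vehicle controls → % inhibition.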

Consider `COc1ccc(/C=C2\C(=O)Nc3ccccc32)cc1OC`, for which the growth inhibition is -3.4% in test [1]; 5.45% in test [2]; -9% in test [3]; -10.4% in test [4]; -1.95% in test [5]; -4.4% in test [6].
For the compound `O=[N+]([O-])c1ccc[nH]c1=S`, the growth inhibition in test [1] was -5.15%; in test [2], -15.8%; in test [3] it was -20.4%; in test [4], -7.35%; in test [5] it was 23%; in test [6], -35.6%.
In the case of `COc1cc2c(cc1OC)C1CC3(CCN1CC2)CC(=O)NC3=O` (stereo unspecified), the growth inhibition in test [1] is -8.65%; in test [2] it was -5.5%; in test [3], -4.75%; in test [4], -78.8%; in test [5], -11.9%; in test [6], 1.35%.
Turning to `Cc1cc(=O)[nH]c(NNC(C#N)c2cccc([N+](=O)[O-])c2)n1` (stereo unspecified), the growth inhibition in test [1] is -18.5%; in test [2], -11.1%; in test [3] it was -31.1%; in test [4], -12.8%; in test [5], -7.4%; in test [6], -39.5%.
As for `Cc1cc[nH]c(=O)c1[N+](=O)[O-]`, the growth inhibition was -12.3% in test [1]; -10.8% in test [2]; -2.85% in test [3]; -25.7% in test [4]; -9.65% in test [5]; 2.65% in test [6].
Take `Cc1cccc[n+]1C`: the growth inhibition was 3.45% in test [1]; 4.35% in test [2]; 0.05% in test [3]; -19.2% in test [4]; 22.9% in test [5]; 4.05% in test [6].
Turning to `C/C(=C(/C)c1ccc(O)cc1)c1ccc(O)cc1`, the growth inhibition is -9.8% in test [1]; -23.8% in test [2]; 16.3% in test [3]; 9.05% in test [4]; 45.9% in test [5]; 2.7% in test [6].
For `COc1cccc2c1C(=O)c1c(O)c(CCl)cc(OC)c1C2=O`, the growth inhibition in test [1] is 16.9%; in test [2] it was -4.6%; in test [3], 20.9%; in test [4] it was -33%; in test [5] it was 5.6%; in test [6], 14.9%.
On to `CC(=O)c1ccc2c(c1)NC(=O)CC(C)N2` (stereo unspecified), for which the growth inhibition in test [1] was 0.65%; in test [2], -1.25%; in test [3], 11.9%; in test [4], -25.6%; in test [5] it was 5.05%; in test [6], 0.3%.
For `CSc1ccc2nncc(SC)c2c1`, the growth inhibition in test [1] was 64.2%; in test [2], 7.05%; in test [3], 12.9%; in test [4], 40.1%; in test [5], 18%; in test [6] it was 40.9%.
In the case of `CCOC(=O)c1ccc(NC2Oc3cc4c(cc3C(c3cc(OC)c(OC)c(OC)c3)C2C)OCO4)cc1` (stereo unspecified), the growth inhibition in test [1] is -1.6%; in test [2] it was -15.5%; in test [3] it was -2.65%; in test [4], 11.4%; in test [5], -9.8%; in test [6], -9.55%.
As for `Cc1cc(S(=O)(=O)Nc2nc(N)nc(N3N=CCC3C)n2)c(SCC(=O)O)cc1Cl` (stereo unspecified), the growth inhibition in test [1] was -16%; in test [2], 6.25%; in test [3], 4.7%; in test [4], -7%; in test [5] it was -1.55%; in test [6] it was 2.1%.
Regarding `COc1ccc(C(=O)CCC(=O)O)c(O)c1`, the growth inhibition in test [1] was -3.25%; in test [2] it was 1.35%; in test [3], -12.6%; in test [4] it was -11.1%; in test [5], -4.15%; in test [6] it was -11.3%.
For `COc1cc2c(cc1OC)C(c1c(-c3c(Cl)cccc3Cl)noc1C)=NCC2`, the growth inhibition in test [1] is -3.8%; in test [2], -14.9%; in test [3], -11.8%; in test [4], 19.8%; in test [5], 3.2%; in test [6] it was -4.25%.
Turning to `COc1ccc2ncccc2c1[N+](=O)[O-]`, the growth inhibition in test [1] is -5.55%; in test [2], -44.3%; in test [3] it was -5.8%; in test [4], -14.5%; in test [5], -23.4%; in test [6] it was -18.6%.
Take `NCCCOB(OCCCN)OCCCN`: the growth inhibition is 8.3% in test [1]; -7.4% in test [2]; -17.1% in test [3]; -20.2% in test [4]; -2.45% in test [5]; -10.2% in test [6].
Regarding `C[N+](C)(C)CC1CCC/C1=N\OC(=O)c1ccccc1` (stereo unspecified), the growth inhibition in test [1] is -17.8%; in test [2] it was 1.85%; in test [3], 11.8%; in test [4], 12.8%; in test [5], 14.2%; in test [6], -2.7%.
As for `CCc1ccccc1NC(=O)C(=O)CC(=O)c1sc(Nc2ccccc2Cl)nc1C`, the growth inhibition was 6.25% in test [1]; 6.15% in test [2]; 26% in test [3]; -16.6% in test [4]; -2.65% in test [5]; 15.1% in test [6].
Consider `CC(C)(C)C(C)(C)SSC(C)(C)C(C)(C)C`, for which the growth inhibition in test [1] was 6.05%; in test [2], 12.4%; in test [3] it was 18.8%; in test [4], 7.4%; in test [5] it was 15.7%; in test [6], 25.5%.
On to `COc1ccc2c(c1OC(C)=O)-c1cc(OC(C)=O)cc3c1C(C2)N(C(=O)CBr)CC3` (stereo unspecified), for which the growth inhibition is 62% in test [1]; 54.2% in test [2]; 70.2% (active) in test [3]; 36% in test [4]; 20.5% in test [5]; 59.4% in test [6].
Take `O=C(O)c1cccc(C(=O)O)c1Sc1ccccc1`: the growth inhibition in test [1] is 1.9%; in test [2], 1.9%; in test [3], 5.75%; in test [4], 11.3%; in test [5] it was -0.1%; in test [6], 12.1%.

(Values after PubChem BioAssay (NCI).)
